Experimental findings from ChEMBL document CHEMBL1961873, “Compounds: GSK PKIS; Assays: Nanosyn kinase panel” (2012) are described below.

The target of assay [1] is RAC-alpha serine/threonine-protein kinase (Homo sapiens) (UniProt P31749). The following applies: at 0.1 µM.
The target is the same in assay [2]. The conditions noted are these: at 1 µM.
For assay [3], the target named is RAC-beta serine/threonine-protein kinase (Homo sapiens) (UniProt P31751). The conditions noted are these: at 0.1 µM.
For assay [4] the target is unchanged. The following applies: at 1 µM.
The target of assay [5] is RAC-gamma serine/threonine-protein kinase (Homo sapiens) (UniProt Q9Y243). The following applies: at 0.1 µM.
Assay [6] has the same target. The conditions noted are these: at 1 µM.
Assay [7] addresses G protein-coupled receptor kinase 6 (Homo sapiens) (UniProt P43250). The following applies: at 0.1 µM.
Assay [8] shares this target. The following applies: at 1 µM.
For assay [9], the target named is T1, Rhodopsin kinase GRK7 (Homo sapiens) (UniProt Q8WTQ7).
T1 sequence (whole entry): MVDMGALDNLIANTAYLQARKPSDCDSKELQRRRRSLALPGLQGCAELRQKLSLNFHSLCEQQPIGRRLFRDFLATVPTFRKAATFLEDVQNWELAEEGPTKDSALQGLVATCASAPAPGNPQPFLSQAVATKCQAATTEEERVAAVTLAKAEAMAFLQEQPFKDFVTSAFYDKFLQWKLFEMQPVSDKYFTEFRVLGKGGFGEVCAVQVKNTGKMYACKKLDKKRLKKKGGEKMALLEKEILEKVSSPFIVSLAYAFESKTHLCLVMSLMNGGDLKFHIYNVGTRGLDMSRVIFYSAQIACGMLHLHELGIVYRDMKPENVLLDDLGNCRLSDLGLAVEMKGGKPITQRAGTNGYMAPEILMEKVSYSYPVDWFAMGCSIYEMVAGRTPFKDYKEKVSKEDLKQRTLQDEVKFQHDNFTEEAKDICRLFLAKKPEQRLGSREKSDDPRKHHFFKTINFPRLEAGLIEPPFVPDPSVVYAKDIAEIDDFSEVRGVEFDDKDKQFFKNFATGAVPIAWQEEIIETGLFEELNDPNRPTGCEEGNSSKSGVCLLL
The conditions noted are these: at 0.1 µM.

The target in assay [10] is T1, Rhodopsin kinase GRK7 (Homo sapiens). The conditions noted are these: at 1 µM.
For assay [11], the target named is Serine/threonine-protein kinase MRCK alpha (Homo sapiens) (UniProt Q5VT25). The conditions noted are these: at 0.1 µM.
Assay [12] has the same target. The following applies: at 1 µM.
Assay [13] concerns the target Serine/threonine-protein kinase MRCK beta (Homo sapiens) (UniProt Q9Y5S2). The following applies: at 0.1 µM.
Assay [14] shares this target. The following applies: at 1 µM.
Assay [15] concerns the target Ribosomal protein S6 kinase alpha-5 (Homo sapiens) (UniProt O75582). The conditions noted are these: at 0.1 µM.
The target is the same in assay [16]. The conditions noted are these: at 1 µM.
In assay [17] the target is Ribosomal protein S6 kinase alpha-4 (Homo sapiens) (UniProt O75676). The following applies: at 0.1 µM.
For assay [18] the target is unchanged. The conditions noted are these: at 1 µM.
For assay [19], the target named is Ribosomal protein S6 kinase beta-1 (Homo sapiens) (UniProt P23443). The following applies: at 0.1 µM.
The target is the same in assay [20]. The conditions noted are these: at 1 µM.

Sequence of Ribosomal protein S6 kinase alpha-4 (Homo sapiens) (O75676 whole entry, looked up): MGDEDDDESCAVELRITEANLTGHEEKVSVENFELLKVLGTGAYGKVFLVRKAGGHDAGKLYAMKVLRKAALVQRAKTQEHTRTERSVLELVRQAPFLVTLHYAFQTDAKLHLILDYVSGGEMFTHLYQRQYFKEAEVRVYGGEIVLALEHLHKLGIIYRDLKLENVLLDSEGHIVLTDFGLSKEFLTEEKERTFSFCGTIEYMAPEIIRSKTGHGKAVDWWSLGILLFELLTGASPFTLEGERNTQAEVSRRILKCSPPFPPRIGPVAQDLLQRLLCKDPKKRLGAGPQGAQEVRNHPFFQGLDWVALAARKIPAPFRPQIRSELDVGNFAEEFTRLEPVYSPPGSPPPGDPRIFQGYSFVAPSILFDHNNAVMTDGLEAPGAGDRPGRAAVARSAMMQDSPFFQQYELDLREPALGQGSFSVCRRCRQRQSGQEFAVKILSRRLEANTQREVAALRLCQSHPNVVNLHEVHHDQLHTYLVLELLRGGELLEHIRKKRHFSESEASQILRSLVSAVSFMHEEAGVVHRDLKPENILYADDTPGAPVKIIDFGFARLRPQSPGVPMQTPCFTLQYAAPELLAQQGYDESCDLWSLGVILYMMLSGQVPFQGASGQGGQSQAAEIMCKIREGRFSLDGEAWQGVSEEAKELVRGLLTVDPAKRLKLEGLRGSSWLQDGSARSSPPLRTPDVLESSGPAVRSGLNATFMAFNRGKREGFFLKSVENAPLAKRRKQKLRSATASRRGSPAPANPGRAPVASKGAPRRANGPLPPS
Sequence of Serine/threonine-protein kinase MRCK alpha (Homo sapiens) (Q5VT25 whole entry): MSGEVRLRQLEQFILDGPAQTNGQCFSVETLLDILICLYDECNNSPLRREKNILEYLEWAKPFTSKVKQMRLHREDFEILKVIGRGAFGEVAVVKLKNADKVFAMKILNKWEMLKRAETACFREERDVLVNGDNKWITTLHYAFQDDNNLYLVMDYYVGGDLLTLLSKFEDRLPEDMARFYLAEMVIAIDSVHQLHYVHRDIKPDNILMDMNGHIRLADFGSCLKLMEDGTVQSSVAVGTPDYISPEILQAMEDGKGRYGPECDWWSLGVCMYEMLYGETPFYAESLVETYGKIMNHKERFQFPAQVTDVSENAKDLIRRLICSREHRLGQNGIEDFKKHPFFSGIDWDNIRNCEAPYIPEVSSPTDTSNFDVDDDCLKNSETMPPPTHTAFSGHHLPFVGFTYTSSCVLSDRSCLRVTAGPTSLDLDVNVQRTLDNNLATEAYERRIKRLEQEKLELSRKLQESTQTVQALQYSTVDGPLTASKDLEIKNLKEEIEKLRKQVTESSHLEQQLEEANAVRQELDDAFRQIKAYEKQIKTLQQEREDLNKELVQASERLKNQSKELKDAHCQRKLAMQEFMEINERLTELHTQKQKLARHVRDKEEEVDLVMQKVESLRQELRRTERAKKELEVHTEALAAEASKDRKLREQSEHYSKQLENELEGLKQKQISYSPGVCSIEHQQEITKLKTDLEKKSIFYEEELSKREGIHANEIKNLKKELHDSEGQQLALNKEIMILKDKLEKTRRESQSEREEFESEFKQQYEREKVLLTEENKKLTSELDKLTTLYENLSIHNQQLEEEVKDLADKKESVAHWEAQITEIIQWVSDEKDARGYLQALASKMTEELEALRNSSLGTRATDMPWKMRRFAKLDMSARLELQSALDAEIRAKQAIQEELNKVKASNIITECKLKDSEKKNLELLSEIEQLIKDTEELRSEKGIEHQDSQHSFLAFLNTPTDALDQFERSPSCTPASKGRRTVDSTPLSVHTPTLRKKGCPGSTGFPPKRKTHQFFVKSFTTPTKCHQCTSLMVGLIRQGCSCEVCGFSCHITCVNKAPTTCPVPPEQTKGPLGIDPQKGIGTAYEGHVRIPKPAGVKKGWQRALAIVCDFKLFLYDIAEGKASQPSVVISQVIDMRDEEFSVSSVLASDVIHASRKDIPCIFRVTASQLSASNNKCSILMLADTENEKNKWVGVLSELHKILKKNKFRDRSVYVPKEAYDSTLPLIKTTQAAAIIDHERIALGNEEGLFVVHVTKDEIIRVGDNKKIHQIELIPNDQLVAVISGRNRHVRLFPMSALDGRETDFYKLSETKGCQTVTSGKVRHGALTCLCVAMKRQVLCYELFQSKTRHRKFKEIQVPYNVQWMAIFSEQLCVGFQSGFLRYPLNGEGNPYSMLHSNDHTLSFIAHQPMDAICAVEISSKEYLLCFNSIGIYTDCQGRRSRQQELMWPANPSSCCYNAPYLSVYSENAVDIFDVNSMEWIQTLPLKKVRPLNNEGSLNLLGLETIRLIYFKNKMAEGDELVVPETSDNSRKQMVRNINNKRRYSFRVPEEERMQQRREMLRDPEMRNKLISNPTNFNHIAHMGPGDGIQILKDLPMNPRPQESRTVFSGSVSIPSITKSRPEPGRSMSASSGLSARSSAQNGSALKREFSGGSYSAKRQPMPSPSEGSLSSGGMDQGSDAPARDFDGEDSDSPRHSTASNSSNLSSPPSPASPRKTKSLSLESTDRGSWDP
Sequence of RAC-alpha serine/threonine-protein kinase (Homo sapiens) (P31749 whole entry): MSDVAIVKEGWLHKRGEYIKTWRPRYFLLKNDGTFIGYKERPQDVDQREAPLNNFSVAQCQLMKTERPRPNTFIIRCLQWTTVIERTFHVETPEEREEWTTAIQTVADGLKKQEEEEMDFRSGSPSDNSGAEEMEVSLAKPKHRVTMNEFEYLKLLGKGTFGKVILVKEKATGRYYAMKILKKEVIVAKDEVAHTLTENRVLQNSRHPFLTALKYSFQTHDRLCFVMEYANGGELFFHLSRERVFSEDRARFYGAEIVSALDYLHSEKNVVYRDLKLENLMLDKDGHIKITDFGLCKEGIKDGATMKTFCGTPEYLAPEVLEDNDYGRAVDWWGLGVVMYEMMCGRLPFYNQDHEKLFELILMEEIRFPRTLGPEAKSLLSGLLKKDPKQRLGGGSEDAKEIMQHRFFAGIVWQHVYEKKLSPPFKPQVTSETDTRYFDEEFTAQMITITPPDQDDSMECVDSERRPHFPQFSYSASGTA
Sequence of RAC-gamma serine/threonine-protein kinase (Homo sapiens) (Q9Y243 whole entry): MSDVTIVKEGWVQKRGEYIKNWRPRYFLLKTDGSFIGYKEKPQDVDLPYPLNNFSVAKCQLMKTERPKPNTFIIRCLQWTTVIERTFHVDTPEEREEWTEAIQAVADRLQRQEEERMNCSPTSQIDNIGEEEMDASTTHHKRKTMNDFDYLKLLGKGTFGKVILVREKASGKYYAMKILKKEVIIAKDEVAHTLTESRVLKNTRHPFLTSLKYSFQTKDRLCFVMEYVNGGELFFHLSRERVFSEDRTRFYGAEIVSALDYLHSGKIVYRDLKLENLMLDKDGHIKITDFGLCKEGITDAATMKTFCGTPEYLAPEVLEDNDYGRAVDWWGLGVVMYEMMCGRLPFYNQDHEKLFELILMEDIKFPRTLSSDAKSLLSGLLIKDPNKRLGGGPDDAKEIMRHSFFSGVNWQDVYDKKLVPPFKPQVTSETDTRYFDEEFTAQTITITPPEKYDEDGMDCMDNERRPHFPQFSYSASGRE
Sequence of G protein-coupled receptor kinase 6 (Homo sapiens) (P43250 whole entry, looked up): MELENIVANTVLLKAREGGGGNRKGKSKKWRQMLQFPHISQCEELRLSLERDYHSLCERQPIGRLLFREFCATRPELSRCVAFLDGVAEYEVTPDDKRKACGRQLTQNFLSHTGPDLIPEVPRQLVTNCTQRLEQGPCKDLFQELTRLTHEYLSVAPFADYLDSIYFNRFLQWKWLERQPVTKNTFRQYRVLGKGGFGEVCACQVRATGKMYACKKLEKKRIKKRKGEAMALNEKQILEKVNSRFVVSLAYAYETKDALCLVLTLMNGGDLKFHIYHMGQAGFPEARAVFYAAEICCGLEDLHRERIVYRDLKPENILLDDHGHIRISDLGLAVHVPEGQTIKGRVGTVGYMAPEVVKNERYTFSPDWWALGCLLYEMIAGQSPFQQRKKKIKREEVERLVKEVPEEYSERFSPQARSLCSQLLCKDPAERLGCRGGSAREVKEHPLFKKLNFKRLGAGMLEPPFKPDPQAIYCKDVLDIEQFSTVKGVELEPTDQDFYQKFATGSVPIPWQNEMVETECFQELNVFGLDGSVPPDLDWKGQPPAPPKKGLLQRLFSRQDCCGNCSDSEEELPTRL
Sequence of RAC-beta serine/threonine-protein kinase (Homo sapiens) (P31751 whole entry): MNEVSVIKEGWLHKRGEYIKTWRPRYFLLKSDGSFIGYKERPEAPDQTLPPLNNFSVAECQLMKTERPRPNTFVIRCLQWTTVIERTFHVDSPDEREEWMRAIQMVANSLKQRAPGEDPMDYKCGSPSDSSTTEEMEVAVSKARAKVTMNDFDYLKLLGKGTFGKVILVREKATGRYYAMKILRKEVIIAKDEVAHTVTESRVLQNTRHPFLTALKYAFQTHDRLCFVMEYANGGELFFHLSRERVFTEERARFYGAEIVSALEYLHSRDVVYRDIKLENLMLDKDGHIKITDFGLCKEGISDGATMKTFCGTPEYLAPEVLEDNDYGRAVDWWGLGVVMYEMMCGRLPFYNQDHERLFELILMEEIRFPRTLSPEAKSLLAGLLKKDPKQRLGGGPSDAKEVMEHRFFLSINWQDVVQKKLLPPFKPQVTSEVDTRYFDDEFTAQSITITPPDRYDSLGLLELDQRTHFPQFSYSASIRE
Sequence of Ribosomal protein S6 kinase beta-1 (Homo sapiens) (P23443 whole entry, looked up): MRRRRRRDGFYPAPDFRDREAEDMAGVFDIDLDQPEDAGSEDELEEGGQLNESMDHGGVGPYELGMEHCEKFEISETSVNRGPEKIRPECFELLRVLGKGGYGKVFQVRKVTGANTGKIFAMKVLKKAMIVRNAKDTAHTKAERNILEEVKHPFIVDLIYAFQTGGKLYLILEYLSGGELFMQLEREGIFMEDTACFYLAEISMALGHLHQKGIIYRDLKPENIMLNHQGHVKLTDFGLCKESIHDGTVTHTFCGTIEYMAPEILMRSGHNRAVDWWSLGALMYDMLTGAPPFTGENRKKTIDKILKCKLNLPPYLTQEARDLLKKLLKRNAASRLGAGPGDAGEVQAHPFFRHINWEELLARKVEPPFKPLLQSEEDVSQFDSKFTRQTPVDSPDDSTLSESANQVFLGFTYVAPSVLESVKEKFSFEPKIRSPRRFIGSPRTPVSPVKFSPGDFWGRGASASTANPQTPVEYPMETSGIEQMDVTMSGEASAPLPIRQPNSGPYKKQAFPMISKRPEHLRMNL

As for `Nc1ncnc2occ(-c3ccc(NC(=O)Nc4cccc(C(F)(F)F)c4)cc3)c12`, the inhibition was 1.53% in [1]; 0.96% in assay [2]; 1.75% in assay [3]; 2.15% in assay [4]; 0.73% in [5]; 2.7% in assay [6]. In addition, the inhibition in assay [7] is 2.54%; in [8], 0.47%; in assay [9], 8.48%; in assay [10], 4.95%; in assay [11] it was -3.03%; in assay [12], 0.21%. The inhibition in [13] was found to be 0.84%; in assay [14], 1.21%; in assay [15], 6.35%; in assay [16], 19.5%; in assay [17], 3.31%; in assay [18] it was 20.8%. Besides, the inhibition was 21% in assay [19] and 73.5% in assay [20].

As to `CCCN1CCC=C(c2ccc(Nc3nc(Nc4ccccc4C(N)=O)c4cc[nH]c4n3)c(C)c2)C1`, the inhibition in assay [1] was 0.97%; in assay [2], 1.22%; in assay [3] it was 1.3%; in [4], 1.5%; in assay [5], -0.2%; in assay [6], 5.51%. Besides, the inhibition in assay [7] is 6.79%; in [8] it was 31.4%; in assay [9], 11.2%; in [10] it was 20.5%; in assay [11] it was 5.2%; in assay [12], 9.75%. The inhibition came out at 0.66% in assay [13]; 4.44% in assay [14]; 4.46% in assay [15]; 6.4% in assay [16]; 1.37% in [17]; 5.28% in [18]. Further, the inhibition was 0.98% in [19] and 6.39% in assay [20].

For `COC(=O)Nc1nc2cc(Oc3cccc(NC(=O)Nc4cc(C(F)(F)F)ccc4F)c3)ccc2[nH]1`, the inhibition is 0.52% in assay [1]; 0.1% in assay [2]; -0.46% in [3]; -0.62% in assay [4]; 0.98% in assay [5]; 1.83% in assay [6]. The inhibition in assay [7] was 2.28%; in [8] it was 0.3%; in assay [9], -2.92%; in assay [10], 1.74%; in [11] it was 0.87%; in assay [12], 0.69%. Besides, the inhibition is -0.19% in assay [13]; 2.03% in assay [14]; 0.09% in assay [15]; 1.11% in [16]; -0.69% in [17]; 1.7% in assay [18]. Also, the figures for the inhibition in assay [19] and in assay [20] were -0.07% and 1.88%, respectively.

For `O=C1NC(=O)C(N2CCc3ccccc32)=C1c1ccc(Cl)cc1`, the inhibition in [1] worked out at 1.09%; in [2], 1.67%; in assay [3] it was 1.7%; in [4] it was 2.85%; in assay [5], 2.52%; in [6], 1.75%. Further, the inhibition in assay [7] came out at 0.71%; in assay [8] it was 3.31%; in assay [9] it was 2.29%; in [10], 7.76%; in assay [11] it was 0.19%; in assay [12], 0.98%. In addition, the inhibition stood at 0.69% in assay [13]; 1.86% in assay [14]; 9.94% in assay [15]; 7.93% in [16]; 1.73% in [17]; 4.02% in assay [18]. For the same compound, the results for the inhibition in [19] and in [20] were 1.81% and 1.76%, respectively.

For `Cc1cccc(-c2n[nH]cc2-c2ccc3ncccc3n2)n1`, the inhibition is -0.73% in assay [1]; 0.02% in [2]; 0.56% in assay [3]; -0.22% in [4]; 2.42% in assay [5]; 2.13% in assay [6]. Moreover, the inhibition was 0.46% in assay [7]; 3.16% in [8]; -0.51% in assay [9]; 5.08% in assay [10]; 0.34% in assay [11]; 0.69% in [12]. Moreover, the inhibition in assay [13] is 0.87%; in assay [14], 1.36%; in assay [15], 0.79%; in assay [16], 0.35%; in assay [17], 1.84%; in [18] it was 0.64%. Further, the inhibition in assay [19] is 0.55%; in assay [20], -0.68%.

`O=C1NC(=O)C(c2ccccc2Cl)=C1Nc1cccc(O)c1`: the inhibition worked out at 0.96% in assay [1]; 1.06% in assay [2]; 1.74% in assay [3]; 1.48% in assay [4]; 0.92% in assay [5]; 1.56% in assay [6]. Also, the inhibition in assay [7] is 1.82%; in [8], 2.13%; in [9], 1.36%; in assay [10] it was -6.28%; in [11], 0.28%; in assay [12] it was -0.35%. The inhibition turned out to be 1.4% in assay [13]; 3.99% in assay [14]; 2.66% in assay [15]; 5.41% in assay [16]; 1.39% in assay [17]; 3.42% in [18]. Further, the inhibition in assay [19] is 1.47%; in [20] it was 0.61%.

In the case of `NS(=O)(=O)c1cccc(-c2ccc3c(NC(=O)C4CC4)n[nH]c3c2)c1`, the inhibition was -2.14% in assay [1]; -1.44% in [2]; -4.21% in [3]; -1.31% in [4]; -1.31% in assay [5]; -2.99% in [6]. For the same compound, the inhibition in assay [7] was 1.43%; in [8] it was 2.82%; in assay [9], -7.07%; in assay [10] it was -0.65%; in assay [11], 0.11%; in assay [12], -0.38%. The inhibition in [13] is 0.03%; in assay [14] it was 2.23%; in [15] it was -0.03%; in [16], 1.96%; in assay [17] it was -0.84%; in assay [18] it was 0.37%. Also, the inhibition was -1.3% in [19] and 0.07% in assay [20].

As a reminder, the inhibition is the change of the read-out against control, counted positive when it falls.
